From PubChem BioAssay (NCATS)
Inconclusive results are not listed. Where a call stands in place of a potency, no number is given. Calls of active or inactive are those of the source.

Key:
[1] = Ebola virus entry cell assay, ratio channel
[2] = Immunotoxin (HA22) sensitization/mitigation study. Vehicle arm (PBS) (AID 1159510; call rule not given here; further: potency means the concentration at half of the fitted maximal effect); conditions: cancer cells viability with PBS vehicle (HA22 study); series mostly up to 46.1 µM
[3] = Immunotoxin (SS1P) sensitization/mitigation study. Vehicle arm (DMEM) (AID 1159513; call rule not given here; further: potency means the concentration at half of the fitted maximal effect); conditions: cell viability with vehicle (DMEM); series mostly up to 46.1 µM
[4] = High-throughput drug toxicity screening in the BPDCN cell line Cal-1 (AID 1224825; call rule not given here); conditions: Cal-1 BPDCN cell viability, qHTS; at 45.8 µM (top of the series)
Method in brief: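 Exponentially growing Cal-1 cells, 500 per well in phenol red-free RPMI with 10% FBS, were exposed to compounds for 48 h at 37 °C, 5% CO2. Viability was read by CellTiter-Glo luminescence and normalised to DMSO (100%) and 9.2 uM bortezomib (0%).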

[5] = qHTS assay for measurement of the activity of small molecule inhibitors on Zika virus induced Caspase-3 activity in human iPSC derived neural progenitor cells (hNPCs) (AID 1224857); conditions: hNPCs ZIKV-induced caspase-3/7, Caspase-Glo luminescence, 6 h; series mostly up to 45.7 µM; further: nearly all actives have a fitted effect of over 65% in size
Method in brief: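 hNPCs seeded 350 cells/well, cultured 16–20 h; compounds added 1 h before ZIKV (2 FFU/cell), 37 C 6 h. Caspase-Glo 3/7 luminescence after 30 min RT; % inhibition from induction scaled to uninfected (0%) and infected (100%) wells.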

[6] = qHTS assay for measurement of the activity of small molecule inhibitors on Zika virus induced Caspase-3 activity in human astrocytoma cells (AID 1224859); conditions: SNB-19 ZIKV-induced caspase-3/7, luminescence, 6 h; series mostly up to 45.7 µM
Method in brief: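 Luminescence read-out (Caspase-Glo 3/7, 30 min RT) of caspase activity in SNB-19 cells infected 6 h with ZIKV, 2 FFU/cell, after 1 h compound pretreatment; % inhibition from induction normalised to uninfected (0%) and infected (100%) wells.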

[7] = qHTS Screen of the MIPE 4.0 Collection Against Ewings Sarcoma (RDES) (AID 1259252); conditions: RD-ES Ewing sarcoma viability, CellTiter-Glo, 48 h; series mostly up to 45.8 µM; further: nearly all actives have a fitted effect of over 35% in size; further: potency means the concentration at half of the fitted maximal effect
Method in brief: (§1)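 Here, cells in 5% FBS RPMI were exposed for two days (48 h) to compound dilutions added four hours after plating. ATP-based CellTiter-Glo luminescence measured viability, normalized to vehicle and no-cell blanks.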

[8] = qHTS Screen of the MIPE 4.0 Collection Against Ewings Sarcoma (TC32) (AID 1259256); conditions: TC32 Ewing sarcoma viability, CellTiter-Glo, 48 h; series mostly up to 45.8 µM; further: nearly all actives have a fitted effect of over 45% in size; further: potency means the concentration at half of the fitted maximal effect
Method in brief: as §1

[9] = qHTS Screen of the MIPE 4.0 Collection Against Ewings Sarcoma (EW8) (AID 1259255); conditions: EW8 Ewing sarcoma viability, CellTiter-Glo, 48 h; series mostly up to 45.8 µM; further: nearly all actives have a fitted effect of over 35% in size; further: potency means the concentration at half of the fitted maximal effect
Method in brief: as §1

[10] = qHTS Screen of the MIPE 4.0 Collection Against Ewings Sarcoma (TC71) (AID 1259253); conditions: TC71 Ewing sarcoma viability, CellTiter-Glo, 48 h; series mostly up to 45.8 µM; further: nearly all actives have a fitted effect of over 40% in size; further: potency means the concentration at half of the fitted maximal effect
Method in brief: as §1

With `CC1(C)S[C@@H]2[C@H](NC(=O)Cc3ccccc3)C(=O)N2[C@H]1C(=O)O` (tested in a mixture with another compound) the outcome [1] was “inactive”.

For `Cn1c(CCCC(=O)O)nc2cc(N(CCCl)CCCl)ccc21`, the outcome [1] was “inactive”, the Potency [2] was “inactive” and the Potency [3] was “inactive”. The viability (% of control) [4] was 6.62%, the Potency [5] was “inactive” and the outcome [6] was “inactive”. The Potency [7] was 26.4 µM (active) and the Potency [8] was “inactive”.

With `COc1cc2nc(N(C)CCCNC(=O)C3CCCO3)nc(N)c2cc1OC` (centres undefined) the outcome [1] was “inactive”.

With `CC[C@@]1(O)C(=O)OCc2c1cc1n(c2=O)Cc2cc3c(CN(C)C)c(O)ccc3nc2-1` the AC50 [1] was 5.62 µM (active), the Potency [2] was 0.0118 µM (active) and the Potency [3] was 5.9 µM (active).

For `CC1Cc2ccccc2N1NC(=O)c1ccc(Cl)c(S(N)(=O)=O)c1` (centres undefined), the outcome [1] was “inactive”.

For `CC(c1cc2ccccc2s1)N(O)C(N)=O` (centres undefined), the outcome [1] was “inactive”, the Potency [2] was “inactive” and the Potency [3] was “inactive”.

For `O=P1(NCCCl)OCCCN1CCCl` (centres undefined), the outcome [1] was “inactive”, the viability (% of control) [4] was 20.1% and the Potency [5] was “inactive”. The outcome [6] was “inactive”, the Potency [9] was 20.9 µM (active) and the Potency [8] was “inactive”.

With `COc1ccc(C(CN(C)C)C2(O)CCCCC2)cc1` (centres undefined) the outcome [1] was “inactive”, the viability (% of control) [4] was 107% and the Potency [5] was “inactive”. The outcome [6] was “inactive”, the Potency [10] was “inactive” and the Potency [9] was 26.4 µM (active).

In the case of `CCN(CCO)CCCC(C)Nc1ccnc2cc(Cl)ccc12` (centres undefined), the AC50 [1] is reported as 1.26 µM (active), the Potency [2] is reported as “inactive” and the Potency [3] is reported as “inactive”.

With `C=C1CC[C@@]2(O)[C@H]3Cc4ccc(O)c5c4[C@@]2(CCN3CC2CC2)[C@H]1O5` the outcome [1] was “inactive”, the Potency [5] was “inactive” and the outcome [6] was “inactive”.

In the case of `Cn1ccc2cc3c(cc21)CCN3C(=O)Nc1cccnc1`, the Potency [2] is reported as “inactive” and the Potency [3] is reported as “inactive”.

For `Cn1cnc2c(F)c(Nc3ccc(Br)cc3Cl)c(C(=O)NOCCO)cc21`, the Potency [2] was “inactive” and the Potency [3] was “inactive”.

With `CCC1C(=O)OCC1Cc1cncn1C` (centres undefined) the outcome [1] was “inactive” and the Potency [5] was “inactive”.

With `N[C@@H]1C[C@H]1c1ccccc1` the outcome [1] was “inactive”, the Potency [5] was “inactive” and the outcome [6] was “inactive”.

In the case of `CN1CC(=O)N/C1=N/C(=O)Nc1cccc(Cl)c1`, the Potency [2] is reported as “inactive” and the Potency [3] is reported as “inactive”.

In the case of `CCN(C(C)=O)c1cccc(-c2ccnc3c(C#N)cnn23)c1`, the outcome [1] is reported as “inactive”, the Potency [5] is reported as “inactive” and the outcome [6] is reported as “inactive”.

In the case of `Cc1ccc(-n2nc(C(C)(C)C)cc2NC(=O)Nc2ccc(OCCN3CCOCC3)c3ccccc23)cc1`, the Potency [2] is reported as 10.5 µM (active) and the Potency [3] is reported as “inactive”.

With `CC1=C(/C=C/C(C)=C/C=C/C(C)=C/C(=O)Nc2ccc(O)cc2)C(C)(C)CCC1` the Potency [2] was 1.87 µM (active) and the Potency [3] was 23.5 µM (active).

In the case of `CC1OC(C)OC(C)O1` (centres undefined), the outcome [1] is reported as “inactive” and the outcome [6] is reported as “inactive”.

With `NCC(CC(=O)O)c1ccc(Cl)cc1` (centres undefined) the outcome [1] was “inactive”, the Potency [5] was “inactive” and the outcome [6] was “inactive”.

With `CC1=C2C[C@@H]3[C@@H](CC=C4C[C@@H](O)CC[C@@]43C)[C@@H]2CC[C@]12O[C@H]1C[C@H](C)CN[C@H]1[C@H]2C` the Potency [2] was 23.5 µM (active), the Potency [3] was 20.9 µM (active) and the viability (% of control) [4] was 116%. For the same compound, the Potency [5] was “inactive”, the outcome [6] was “inactive” and the Potency [7] was “inactive”.

For `C=CC(=O)Nc1cc2c(Nc3ccc(F)c(Cl)c3)ncnc2cc1OCCCN1CCOCC1`, the Potency [2] was 18.7 µM (active) and the Potency [3] was 26.4 µM (active).

In the case of `CC(=O)SC[C@@H](C)C(=O)N1CCC[C@H]1C(=O)N[C@@H](Cc1ccccc1)C(=O)O`, the Potency [2] is reported as “inactive” and the Potency [3] is reported as “inactive”.

In the case of `O=c1[nH]c2ccccc2n1C1CCN(CCCC(c2ccc(F)cc2)c2ccc(F)cc2)CC1`, the AC50 [1] is reported as 7.94 µM (active) and the outcome [6] is reported as “inactive”.

In the case of `C=C1C[C@@H]2[C@H](CC[C@]3(C)C(=O)CC[C@@H]23)[C@@]2(C)C=CC(=O)C=C12`, the AC50 [1] is reported as 15.8 µM (active), the Potency [5] is reported as “inactive” and the outcome [6] is reported as “inactive”.

For `CC(C)n1c(C=C[C@H](O)C[C@H](O)CC(=O)O)c(-c2ccc(F)cc2)c2ccccc21`, the Potency [2] was 8.33 µM (active) and the Potency [3] was 9.35 µM (active).

With `C[C@@H]1[C@@H](CC(C[C@H]2O[C@@H]3O[C@]4(C)CC[C@@H]5[C@H](C)CC[C@@H]([C@H]2C)[C@@]35OO4)C[S+](=O)([O-])c2ccc(COC(=O)N(C)C)cc2)O[C@@H]2O[C@]3(C)CC[C@H]4[C@H](C)CC[C@@H]1[C@@]24OO3` (some centres undefined) the Potency [2] was 0.0332 µM (active), the Potency [3] was 0.418 µM (active) and the viability (% of control) [4] was 13.4%. The Potency [5] was “inactive”, the outcome [6] was “inactive” and the Potency [7] was 0.418 µM (active). For the same compound, the Potency [10] was 0.332 µM (active), the Potency [9] was 0.264 µM (active) and the Potency [8] was 0.469 µM (active).

With `CCCc1nc2c(C)cc(-c3nc4ccccc4n3C)cc2n1Cc1ccc(-c2ccccc2C(=O)O)cc1` the Potency [2] was 26.4 µM (active) and the Potency [3] was “inactive”.

In the case of `C[C@]12CC[C@H]3[C@@H](CCC4=CC(=O)CC[C@@H]43)[C@@H]1CC[C@@H]2OC(=O)CCc1ccccc1`, the outcome [1] is reported as “inactive”, the Potency [5] is reported as “inactive” and the outcome [6] is reported as “inactive”.

For `COc1cc(Nc2c(C#N)cnc3cc(OCCCN4CCN(C)CC4)c(OC)cc23)c(Cl)cc1Cl`, the Potency [2] was 13.2 µM (active) and the Potency [3] was 23.5 µM (active).

In the case of `Cc1ccc(-c2nc3ccc(C)cn3c2CC(=O)N(C)C)cc1`, the outcome [1] is reported as “inactive”, the Potency [5] is reported as “inactive” and the outcome [6] is reported as “inactive”.

With `CCCCC/C=C\C/C=C\C/C=C\C/C=C\CCCC(=O)NC1CC1` the Potency [2] was “inactive” and the Potency [3] was “inactive”.

For `CN(C)CCN(C)CCc1ccc(Cl)c(Cl)c1`, the Potency [2] was 18.7 µM (active), the Potency [3] was “inactive” and the viability (% of control) [4] was 92.7%. For the same compound, the Potency [5] was “inactive”, the outcome [6] was “inactive” and the Potency [7] was “inactive”. For the same compound, the Potency [10] was “inactive”, the Potency [9] was “inactive” and the Potency [8] was “inactive”.

In the case of `COc1cccc2c1C(=O)c1c(O)c3c(c(O)c1C2=O)C[C@@](O)(C(=O)CO)C[C@@H]3O[C@H]1C[C@H](N)[C@H](O)[C@H](C)O1`, the Potency [2] is reported as 0.0118 µM (active) and the Potency [3] is reported as 0.187 µM (active).

For `CO[C@]12CC[C@@]3(C[C@@H]1[C@](C)(O)C(C)(C)C)[C@@H]1Cc4ccc(O)c5c4[C@@]3(CCN1CC1CC1)[C@H]2O5`, the outcome [1] was “inactive”, the Potency [5] was “inactive” and the outcome [6] was “inactive”.

For `CS(=O)c1ccc(-c2nc(-c3ccc(F)cc3)c(-c3ccncc3)[nH]2)cc1` (centres undefined), the Potency [2] was “inactive” and the Potency [3] was “inactive”.

For `CCC(COC(=O)c1cc(OC)c(OC)c(OC)c1)(c1ccccc1)N(C)C` (centres undefined), the outcome [1] was “inactive” and the outcome [6] was “inactive”.

For `CCC(C(N)=O)N1CCCC1=O` (centres undefined), the outcome [1] was “inactive”, the Potency [5] was “inactive” and the outcome [6] was “inactive”.

With `CO[C@@H](C(=O)N1Cc2[nH]nc(NC(=O)c3ccc(N4CCN(C)CC4)cc3)c2C1)c1ccccc1` the Potency [2] was 0.332 µM (active) and the Potency [3] was 23.5 µM (active).

With `CC1(CN2CCC(n3c(=O)[nH]c4ccccc43)CC2)OCc2ccccc2-n2cccc21` (centres undefined) the Potency [2] was 26.4 µM (active).

In the case of `CC(C)C[C@H](NC(=O)[C@H](CCc1ccccc1)NC(=O)CN1CCOCC1)C(=O)N[C@@H](Cc1ccccc1)C(=O)N[C@@H](CC(C)C)C(=O)[C@@]1(C)CO1`, the Potency [2] is reported as 0.0015 µM (active) and the Potency [3] is reported as 0.0418 µM (active).

With `Cc1cc2c(C(C)C)c(O)c(O)c(C=O)c2c(O)c1-c1c(C)cc2c(C(C)C)c(O)c(O)c(C=O)c2c1O` the Potency [2] was 8.33 µM (active).

In the case of `C[C@]12C/C(=C/O)C(=O)C[C@@H]1CC[C@@H]1[C@@H]2CC[C@@]2(C)[C@H]1CC[C@]2(C)O`, the outcome [1] is reported as “inactive”, the Potency [5] is reported as “inactive” and the outcome [6] is reported as “inactive”.

With `COc1cc2c(N3CCN(C(=O)Nc4ccc(OC(C)C)cc4)CC3)ncnc2cc1OCCCN1CCCCC1` the Potency [2] was 20.9 µM (active).

In the case of `CCN(CC)CCN1C(=O)CN=C(c2ccccc2F)c2cc(Cl)ccc21`, the outcome [1] is reported as “inactive” and the outcome [6] is reported as “inactive”.

With `COc1cc([C@@H]2c3cc4c(cc3[C@H](O)[C@H]3COC(=O)[C@H]23)OCO4)cc(OC)c1OC` the Potency [2] was 0.0037 µM (active) and the Potency [3] was 0.0083 µM (active).

With `CCOC(=O)C1(c2ccccc2)CCN(CCC(C#N)(c2ccccc2)c2ccccc2)CC1` the AC50 [1] was 14.1 µM (active), the Potency [5] was “inactive” and the outcome [6] was “inactive”.
